# Screens from PubChem.
# DRD3 antagonist: antagonists of human D3 dopamine receptor; P35462; D3R cells, DiscoveRx beta-arrestin luminescence, antagonist mode; active compounds read low; max response, negative = inhibition, %; 360,000 compounds, 2.5% hits; in the data active means max response below about -50%; further: on the % scale 0 is the no-effect control and ±100 the full control effect
# Target sequence (P35462 whole entry, looked up): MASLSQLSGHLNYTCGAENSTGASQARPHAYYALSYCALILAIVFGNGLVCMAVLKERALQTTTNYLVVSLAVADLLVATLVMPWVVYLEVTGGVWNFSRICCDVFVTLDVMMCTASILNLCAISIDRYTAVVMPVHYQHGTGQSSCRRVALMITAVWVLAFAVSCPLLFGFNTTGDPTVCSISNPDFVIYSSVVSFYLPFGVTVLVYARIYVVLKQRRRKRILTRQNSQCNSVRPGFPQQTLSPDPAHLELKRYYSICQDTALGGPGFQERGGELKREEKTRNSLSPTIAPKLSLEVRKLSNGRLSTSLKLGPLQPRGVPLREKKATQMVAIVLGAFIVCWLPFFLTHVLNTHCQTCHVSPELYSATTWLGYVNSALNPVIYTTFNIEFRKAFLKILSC
#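 Cells expressing the human receptor were seeded at 1500 cells/well, incubated overnight at 37 degrees C in 5% CO2, then exposed to library compounds with dopamine controls for 90 minutes at 37 degrees C before luminescent detection.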
# D1 ag: activates the human D1 dopamine receptor; P21728; HEK293 T-REx D1 cells, calcium flux, agonist mode; activation, % at 2 µM; 360,000 compounds, 1% hits; in the data active means activation above about 30%; further: 0% is about no effect
#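 Tetracycline-induced HEK293 TREx D1 cells, force-coupled to calcium signalling, were dye-loaded with a no-wash calcium kit. Compound was pin-added after a 10 s baseline. Fluorescence was read kinetically at 1 cycle/s for 180 s, with calcium rises flagged as agonism.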
# D3 ag: agonists of human D3 dopamine receptor; P35462; 410,000 compounds, 0.58% hits; max activation, %; D3R DiscoveRx beta-arrestin cells, luminescence, 90 min; in the data active means max activation above about 30%; further: 0% is about no effect
#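 Cells at 1500/well, incubated overnight, then treated with pinned compounds (dopamine as control) for 90 min at 37 degrees C. DiscoveRx reagent added for 30 - 60 minutes at room temperature; luminescence read.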
# D1 antagonist: antagonists of human D1 dopamine receptor; P21728; HEK293 TREx D1 cells, calcium flux, dopamine EC80; active compounds read low; activity change, negative = inhibition, % at 10 µM; 360,000 compounds, 3.2% hits; AID 504652; in the data active means activity change below about -30%; further: on the % scale 0 is the no-effect control and ±100 the full control effect
#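 Cells carrying a force-coupled, tetracycline-inducible human D1 receptor report calcium flux. Each well gets a 10 s baseline, compound with 180 s monitoring, then an EC80 dopamine stimulus with a second 180 s kinetic read.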
# D1 potentiator: potentiators of human D1 dopamine receptor; 360,000 compounds, 0.036% hits; potentiation, % at 10 µM; P21728; HEK293 TREx D1 cells, calcium flux, dopamine EC20 potentiation; in the data active means potentiation above about 30%; further: 0% is about no effect
# The depositor's hits bear a star; ? = inconclusive; . = not tested or not shown; ! = a repeat was not active. This is a sample that favours compounds with a hit; in the whole collection about 6% have one here.
SMILES,DRD3 antagonist,D1 ag,D3 ag,D1 antagonist,D1 potentiator
COc1ccc(CCNC(=O)c2c([S-])n(-c3ccc(C)cc3)c3cccc[n+]23)cc1,-26,1,-6,-35*,-4
CCOc1ccc(-c2nnn(CC(=O)c3ccc4c(c3)OCCO4)n2)cc1,15,11,37*,6,-1
CSc1ccccc1N1CCN(C(=O)Nc2ccc3c(c2)NC(=O)CO3)CC1,-24,15,-5,-49*,-12
Cc1ccc(S(=O)(=O)N2CCC(C(=O)NCC3CCCCC3)CC2)cc1,-65*,1,-15,-13,3
O=C1C=C(O)c2cccc3cccc1c23,-76*,1,-9,2,9
CC1CCN(CCCCOc2cccc(Br)c2)CC1,?,21,-32,-2,-4
Cc1nn(S(=O)(=O)c2ccccc2)c(C)c1Sc1ccc([N+](=O)[O-])cc1,-80*,2,-1,-33*,-9
CN1CCN(S(=O)(=O)c2ccc(SCCOc3ccc(Cl)cc3)nc2)CC1,6,14,-2,-44*,-15
Cc1ccc(CNC(=O)COc2cccc3c2OC(C)(C)C3)cc1,-9,8,-13,-8,-3
O=c1c2ccccc2nc(-c2ccc(Cl)cc2)n1CCCOc1ccccc1F,.,-1,-12,-3,-2
CCOC(=O)C(C(=O)N(C)C)c1ncc(C(F)(F)F)cc1Cl (configuration not stated),?,0,2,-46*,3
Cc1ccccc1S(=O)(=O)Oc1ccccc1C(=O)Oc1ccccc1,27,9,-8,-31*,-8
CC(C)NCC(O)c1ccc(O)c(O)c1 (configuration not stated),20,1,39*!,10,1
Cc1ccc(-n2c(=O)c3c(cnn3C)n(CC(=O)Nc3cccc(C)c3)c2=O)cc1,.,-1,-7,-1,3
CC(=O)c1cn(C)c(=O)[nH]c1=O,-8,0,1,-12,-2
O=C(NCc1cccs1)C1CC(c2ccc(Cl)c(Cl)c2)=NO1 (configuration not stated),-10,3,-5,27,1
O=C(CCCCCn1c(=O)[nH]c2ccccc2c1=O)NCCCN1CCN(c2ccccc2F)CC1,?,1,13,-91*,-3
CCn1nc(C(=O)Nc2ccc(Cl)c(S(=O)(=O)N3CCOCC3)c2)c2ccccc2c1=O,0,4,-13,-37*,-4
CCOc1ccc2oc(C(=O)NNC(=O)c3csc(N4CCOCC4)n3)c(C)c2c1,2,2,3,-38*,-17
CCNc1ccc(C(=O)OCC(=O)NCc2ccccc2Cl)cc1[N+](=O)[O-],3,2,5,-88*,-1
Nc1cc(S(=O)(=O)Nc2cc(Cl)ccc2Cl)ccc1N1CCCC1,-11,4,2,-33*,-10
CCOc1ccc(C(=O)Nc2cccc3ncccc23)cc1Cl,-16,5,-5,-30*,-7
CC(OC(=O)/C(C#N)=C/c1ccc(N(C)C)cc1)C(=O)NCc1ccco1 (configuration not stated),.,35*,.,-10,1
C/C(=N\NC(=O)c1cc(-c2ccc(Br)s2)[nH]n1)c1ccncc1,-2,3,-2,0,-1
CCC[C@@H]1C[C@@H](C(=O)N[C@@H]([C@H]2O[C@H](SC)[C@H](O)[C@@H](O)[C@H]2O)[C@H](C)Cl)N(C)C1,.,.,-13,.,.
SMILES,DRD3 antagonist,D1 ag,D3 ag,D1 antagonist,D1 potentiator
O=C(O)C1=C[C@@H](c2ccccc2)C[C@@H](OCc2ccc(CO)cc2)O1,10,7,22,15,-2
Nc1c(-c2nc(-c3ccc4c(c3)OCO4)cs2)c2ccccn2c1C(=O)c1ccccc1,.,0,1,-41*,1
CCOC(=O)C1CCCN(S(=O)(=O)c2ccc3c(c2)oc(=O)n3C)C1 (configuration not stated),.,10,2,-17,6
O=C(Nc1ccccc1)c1nn(-c2ccccc2)c(=O)cc1C(F)(F)F,-50*,3,3,21,-3
Cc1ccc(-c2nc3c4cnn(-c5cc(Cl)ccc5Cl)c4ncn3n2)cc1,.,2,5,5,-1
Cc1ccc(S(=O)(=O)Nc2ccc(-c3ccc(N4CCCCCC4)nn3)cc2)cc1C,.,-1,-2,20,2
CN(C)c1ccc(C2C=C(c3ccccc3)Nc3nnnn32)cc1 (configuration not stated),.,31*,-1,-14,-4
Nc1nonc1-c1nc2ccccc2n1Cc1cccc(Cl)c1,.,3,0,-5,0
COc1cccc(NC(=O)NCCCN2CCN(c3ccc(F)cc3)CC2)c1,-56*,4,-30,28,-10
O=C(NCCCc1ccccc1)C1CCC(=O)N(Cc2ccc(Cl)cc2)C1 (configuration not stated),0,6,-19,-41*,-3
COc1ccc(-c2noc(N3CCC(C(=O)NCc4ccccc4Cl)CC3)n2)cc1,-11,7,-1,-47*,-8
O=C(COc1ccccc1[N+](=O)[O-])N(Cc1ccco1)c1ccccn1,.,-2,21,0,-1
CCOc1ccc(-c2nnc(NC(=O)C3CCCC3)o2)cc1,-105*,-2,-6,4,-1
COc1ccc2sc(-c3ccc(N(C)C)cc3)c(C#CC(C)(C)O)c2c1,23,-1,20,.,-2
Oc1c(C(c2cccs2)N2CCN(c3ccccc3)CC2)ccc2cccnc12 (configuration not stated),.,1,.,-10,-5
CCCCSc1nnc2nc(C)cc(C)n12,-58*,2,4,30,0
CCCCOc1ccccc1C(=O)Nc1nonc1-c1ccccc1,.,18,35*,-6,0
Cc1cccc2cc(C#N)c(SCC(=O)Nc3ccccc3N3CCOCC3)nc12,121,5,3,1,0
COc1ccc(CNC(=O)C2CCN(C(=O)c3ccc(-n4ccc5ccccc54)s3)CC2)cc1,.,5,7,-5,-4
CC1CCCCC1NS(=O)(=O)c1ccc(S(=O)(=O)N2CCN(CCC#N)CC2)cc1 (configuration not stated),15,5,-2,-35*,-9
COc1ccc(S(=O)(=O)c2c(O)c3ccc(C(=O)NCc4ccc(F)cc4)cc3[nH]c2=O)cc1,.,2,-5,2,-1
Clc1ccc(Nc2ccc(Cl)nn2)cc1,13,0,4,-26,-2
COc1ccc(NC(=O)NCCCN2CCN(c3ccccc3F)CC2)cc1,?,6,34*,-86*,-13
C=CCN1CC(C(=O)N2CCC(Cc3ccc(Cl)cc3)(C(=O)OCC)CC2)CC1=O (configuration not stated),-1,2,5,-32*,-2
CC1(C)CC(=O)C(C=Nc2ccc(N)cc2)=C(O)C1,-1,1,5,-4,1
